Results taken from PubChem BioAssay AID1159580 (chemical genetic matrix, 2015).
Values joined by “and” are separate entries in the source; they are usually repeats but may differ in a detail not shown here. Equal entries are not always repeated. Among all 5,500 compounds or so, about 2,000 (36%) were called active. About 18% were inconclusive and are not listed. Rule as the data show it: active = normalized growth mostly below about 0.91 (no sharp cut-off); inconclusive = no clear call, values can overlap the other calls; inactive = mostly above about 0.92. The list shows a part of the results.

Experiment: chemical genetic growth profiling, strain panel (AID 1159580);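 also: tested at 20 µM; growth read once vehicle control cultures reached saturation at 30 °C; 1 = growth at the plate median or of vehicle wells; lower values mean less growth of the strain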
Settings: S. cerevisiae deletion strains, growth OD

Measured: normalized growth

O=c1c(O)c(-c2ccc(O)cc2O)oc2cc(O)cc(O)c12
inactive: locus YAL013W, strain DEP1, hits give low values 1 | locus YAL021C, strain ccr4, hits give low values 0.949 | locus YAL026C, strain drs2, hits give low values 0.973 | locus YAL030W, strain snc1, hits give low values 0.99 | locus YAL040C, strain CLN3, hits give low values 1.01 | locus YBL061C, strain skt5, hits give low values 0.963 | locus YBR009C, strain hhf1, hits give low values 1 | locus YBR021W, strain FUR4, hits give low values 1.01 | locus YBR023C, strain chs3, hits give low values 1.01 | locus YBR171W, strain sec66, hits give low values 0.983 | locus YBR229C, strain ROT2, hits give low values 0.988 | locus YBR231C, strain swc5, hits give low values 0.965 | locus YBR279W, strain paf1, hits give low values 0.995 | locus YCL011C, strain gbp2, hits give low values 1 | locus YCL016C, strain dcc1, hits give low values 0.988 | locus YCL029C, strain bik1, hits give low values 1.01 | locus YCL061C, strain MRC1 (second series), hits give low values 0.986 | locus YCL061C, strain MRC1, hits give low values 0.976 | locus YCL069W, strain vba3, hits give low values 0.997 | locus YCR088W, strain abp1, hits give low values 0.991 | locus YDL005C, strain med2, hits give low values 1.01 | locus YDL035C, strain GPR1, hits give low values 0.973 | locus YDL040C, strain nat1, hits give low values 1 | locus YDL074C, strain BRE1, hits give low values 1 | locus YDL101C, strain DUN1, hits give low values 1 | locus YDL185W, strain tfp1, hits give low values 0.976 | locus YDL192W, strain arf1, hits give low values 0.974 | locus YDR001C, strain nth1, hits give low values 0.999 | locus YDR101C, strain arx1, hits give low values 1 | locus YDR137W, strain rgp1, hits give low values 1 | locus YDR150W, strain NUM1, hits give low values 0.986 | locus YDR159W, strain sac3, hits give low values 0.985 | locus YDR162C, strain NBP2, hits give low values 0.971 | locus YDR195W, strain ref2 0.964 | locus YDR297W, strain sur2, hits give low values 0.978 | locus YDR318W, strain mcm21, hits give low values 1.01 | locus YDR334W, strain swr1, hits give low values 0.956 | locus YDR335W, strain msn5, hits give low values 0.98 | locus YDR363W, strain ESC2, hits give low values 0.995 | locus YDR388W, hits give low values 0.991 | locus YDR392W, strain spt3, hits give low values 0.99 | locus YDR502C, strain sam2, hits give low values 1.02 | locus YEL003W, strain gim4, hits give low values 0.976 | locus YEL037C, strain rad23, hits give low values 0.989 | locus YEL061C, strain CIN8 (second series), hits give low values 0.992 | locus YEL061C, strain CIN8, hits give low values 0.995 | locus YER002W, strain NOP16, hits give low values 1.03 | locus YER015W, strain faa2, hits give low values 0.984 | locus YER016W, strain bim1, hits give low values 1 | locus YER110C, hits give low values 1.02 | locus YER111C, strain swi4, hits give low values 0.954 | locus YER155C, strain BEM2 (second series), hits give low values 0.977 | locus YER155C, strain BEM2, hits give low values 1.01 | locus YER167W, strain BCK2, hits give low values 0.996 | locus YFR010W, strain ubp6, hits give low values 0.916 | locus YGL078C, strain dbp3, hits give low values 1.01 | locus YGL086W, strain mad1, hits give low values 1.06 | locus YGL167C, strain pmr1, hits give low values 0.98 | locus YGL173C, strain kem1, hits give low values 0.947 | locus YGL227W, strain vid30, hits give low values 1.01 | locus YGL240W, strain doc1, hits give low values 1 | locus YGL248W, strain PDE1, hits give low values 0.966 | locus YGL253W, strain hxk2, hits give low values 0.994 | locus YGR078C, strain PAC10, hits give low values 0.97 and 1.01 | locus YGR135W, strain pre9, hits give low values 0.991 | locus YHR013C, strain ard1, hits give low values 0.962 | locus YHR027C, strain rpn1, hits give low values 0.973 | locus YHR030C, strain SLT2, hits give low values 0.993 and 0.957 | locus YHR079C, strain IRE1 (second series), hits give low values 1.02 | locus YHR079C, strain IRE1, hits give low values 0.968 | locus YHR094C, strain hxt1, hits give low values 1.02 | locus YHR129C, strain ARP1, hits give low values 0.973 | locus YHR142W, strain chs7, hits give low values 0.945 | locus YHR200W, strain rpn10, hits give low values 0.994 | locus YIL066C, strain RNR3, hits give low values 0.943 | locus YIL073C, strain SPO22, hits give low values 1.08 | locus YIL125W, strain kgd1, hits give low values 0.999 | locus YIR030C, strain dcg1, hits give low values 1.02 | locus YJL092W, strain hpr5, hits give low values 0.996 | locus YJL095W, strain BCK1 (second series), hits give low values 0.964 | locus YJL095W, strain BCK1, hits give low values 0.986 and 0.988 | locus YJL115W, strain asf1, hits give low values 0.994 | locus YJL129C, strain trk1, hits give low values 1.02 | locus YJL134W, strain LCB3, hits give low values 1.02 | locus YJL154C, strain vps35, hits give low values 1.02 | locus YJL164C, strain tpk1, hits give low values 0.975 | locus YJL166W, strain qcr8, hits give low values 0.984 | locus YJL168C, strain set2, hits give low values 1 | locus YJL187C, strain SWE1 (second series), hits give low values 0.966 | locus YJR043C, strain POL32, hits give low values 0.956 | locus YJR066W, strain TOR1, hits give low values 0.935 | locus YJR075W, strain HOC1, hits give low values 1.01
active: locus YDR069C, strain doa4, hits give low values 0.857
